# From PubChem
# ERa coact inh: ER-alpha (human) coactivator binding inhibition; 1.7% of 86,000 active; AID 629; P03372; TR-FRET ER-alpha LBD / SRC-1 peptide, estradiol-bound; inhibition, % at 25.6 µM; in the data active = inhibition above about 50%;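 also: 0% = receptor plus peptide control and 100% = peptide only without receptor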
# ERb coact inh: ER-beta (human) coactivator binding inhibition. Q92731. 1.3% of 86,000 active. TR-FRET ER-beta LBD / SRC1-Cy5 peptide binding; receptor agonist-loaded with 1 µM estradiol. inhibition, % at 25.6 µM;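 active = compounds whose percent inhibition of the receptor-coactivator binding signal exceeds about 50% in the single-dose screen, limit read from the data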;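 also: 0% = receptor plus peptide wells without compound and 100% = peptide-only wells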
# Target sequence (Q92731 whole entry, looked up, the tested form may be a part): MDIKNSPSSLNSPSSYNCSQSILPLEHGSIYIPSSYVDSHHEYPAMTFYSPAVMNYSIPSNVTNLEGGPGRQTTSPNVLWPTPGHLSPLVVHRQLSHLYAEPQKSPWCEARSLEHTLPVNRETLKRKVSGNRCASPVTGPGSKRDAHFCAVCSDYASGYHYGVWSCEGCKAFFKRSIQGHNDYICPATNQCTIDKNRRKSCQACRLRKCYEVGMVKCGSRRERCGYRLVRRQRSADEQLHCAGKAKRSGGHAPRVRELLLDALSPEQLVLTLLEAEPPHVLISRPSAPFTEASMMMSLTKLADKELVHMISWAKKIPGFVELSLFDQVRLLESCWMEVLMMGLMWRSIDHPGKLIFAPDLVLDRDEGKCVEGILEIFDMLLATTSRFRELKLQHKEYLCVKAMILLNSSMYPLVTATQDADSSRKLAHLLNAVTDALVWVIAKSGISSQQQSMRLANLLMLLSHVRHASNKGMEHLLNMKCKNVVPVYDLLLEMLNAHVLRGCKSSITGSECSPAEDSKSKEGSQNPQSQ
# DAT uptake mod: changed human dopamine transporter uptake under cocaine IC80; Q01959; LLC-PK1 hDAT cells, [14C]-dopamine uptake with cocaine IC80; actives deviate in either direction; B-score at 10 µM; 1.3% of 110,000 active;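 active = Z score or B-score, a plate-position-corrected score, falls beyond the plate's 99.7% confidence bounds, in either direction; inactive = both scores lie inside the 99.7% bounds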;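 also: scored against the spread of the other compound wells on the same plate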
# ERa coact pot: enhances coactivator binding to human estrogen receptor alpha; P03372; TR-FRET ERalpha-LBD/SRC-Cy5 coactivator binding, 2 h; 100 = basal binding, no effect; coactivator binding (% of control), % at 25.6 µM; 1.3% of 86,000 active; AID 639; in the data active = activity above about 200%;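 also: binding measured in presence of low estradiol as agonist stimulus; 0% = peptide alone without receptor and 100% = receptor with peptide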
# MT1-MMP txn act: activates MT1-MMP transcription; HT1080 MT1-MMP promoter luciferase reporter, luminescence, overnight; active compounds read high; activation factor at 10 µM; 0.16% of 86,000 active; AID 750;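 active = activation factor of at least 2 for MT1-MMP transcription at 10 µM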
# * = called active by the depositor; nt = not tested or not shown; [ ] = another dose, or the depositor's remark. Sampled rows, rich in hits. Any-hit rate of the full collection: about 3.8%.
SMILES,ERa coact inh,ERb coact inh,DAT uptake mod,ERa coact pot,MT1-MMP txn act
COc1ccc2cc(CN(CC3COCCO3)S(=O)(=O)c3c(C)cc(C)cc3C)c(=O)[nH]c2c1 (stereo not drawn),nt,nt,-0.154,nt,nt
COc1ccc(-c2cn(-c3ccc(C)cc3)c(=O)n2CC(=O)Nc2ccc(OC)cc2OC)cc1,-2.2,6.1,0.594,98.3,1.1
COc1ccc([C@@H]2C=C(C(=O)O)O[C@H](OCCCCO)C2)cc1,nt,nt,0.416,nt,nt
Cc1ccc(S(=O)(=O)/N=S(\C)CC2CC2(Cl)Cl)cc1 (stereo not drawn),-0.3,4.5,-0.519,105.2,1.1
CCc1nc(SCC(=O)N2CCCc3ccccc32)c2oc3ccccc3c2n1,4.8,9.6,-0.349,133.5,1.1
COc1ccccc1-c1noc(-c2cc(OC)c(OC)c(OC)c2)n1,-14.9,-5.9,-0.00808,98.2,1
COc1cc(-c2nnc(-c3ccc(S(=O)(=O)c4ccccc4)cc3)o2)cc(OC)c1OC,57.8*,36.4,-0.897,86.0,1.1
COc1ccc(NC(=O)c2cc(CN3C(=O)c4ccccc4C3=O)ccc2OC)cn1,82.6*[fluorescence artefact?],47.2,0.034,96.0,1
CCCCNC(=O)Nc1ccon1,-2.5,99.0*[fluorescence artefact?],-0.247,104.3,1
COC(=O)c1ccccc1NC(=S)NC(NC(=O)c1ccccc1[N+](=O)[O-])C(Cl)(Cl)Cl (stereo not drawn),nt,nt,-1.64,nt,nt
COC(=O)NC(NC(=S)Nc1ccc([N+](=O)[O-])cc1)C(Cl)(Cl)Cl (stereo not drawn),6.6,-3.4,-2.77*,76.8,1.3
Fc1cccc(CSc2ncnc3c2oc2ccccc23)c1,47.3,57.2*[fluorescence artefact?],-0.124,401.8*[fluorescence artefact?],1
NC(=O)CSc1ncnc2c1oc1ccccc12,13.8,11.1,0.0159,70.3,1.1
N#Cc1ccc(C23CC4(C2)[C@H](CN(Cc2cccnc2)[C@@H]4c2ccccc2)C3c2ccc(C(F)(F)F)cc2)cc1 (stereo partly drawn),nt,nt,nt,nt,1.5
COC(C/C=C\[C@@H](O)COCc1ccccc1)OC,nt,nt,0.000686,nt,nt
COc1ccc(-c2nc(-c3ccc(NC(=O)c4ccc(Br)o4)cc3)no2)cc1OC,22.4,2.1,0.277,150.9,1.6
CCc1nc2sc3c(c2c(=O)n1N)CCC3,-31.4,-26.6,0.24,98.4,1.2
COC(=O)[C@@]1(Cc2ccccc2)[C@H]2c3cc(C(=O)N4CCCC4)n(CCN4CCNC4=O)c3C[C@H]2CN1C(=O)c1ccccc1,nt,nt,nt,nt,1.1
COc1cc(OC)cc(-c2nc(-c3ccccc3OC)no2)c1,-1.6,-5.0,1.11,488.1*[fluorescence artefact?],1
COc1cccc(-n2c(SCC(=O)N3c4ccccc4CC3C)nnc2-c2ccco2)c1 (stereo not drawn),nt,nt,2.88*,nt,nt
Nc1nc(CSc2n[nH]c(-c3ccccc3)n2)nc(Nc2ccccc2)n1,-3.0,-18.8,1.49,106.3,1.1
COc1ccc(NC(=O)N(CCO)Cc2cc3c(C)cc(C)cc3[nH]c2=O)cc1,-14.1,-9.0,2.88*,128.9,1.2
Cc1cc(C)c(-c2cc(NC(=O)CSc3n[nH]c(N)n3)n(-c3ccccc3)n2)cc1C,nt,nt,3.29*,nt,nt
COc1cccc(NC(=O)Cn2nnc(C(=O)Nc3ccccc3)c2N)c1,27.9,-3.1,0.00758,107.4,1.2
CC12CN3CC(C)(CN(C1)C3c1ccccc1Cl)C2O (stereo not drawn),nt,nt,-0.497,nt,1.1
SMILES,ERa coact inh,ERb coact inh,DAT uptake mod,ERa coact pot,MT1-MMP txn act
O=C1N[C@@H](Cc2ccccc2)C(=O)N2[C@@H]1C[C@@]1(Br)c3ccccc3N(S(=O)(=O)c3ccccc3)[C@@H]21,nt,nt,-0.976,nt,nt
CCOC(=O)CCn1cc(F)c(=O)n(Cc2ccccc2)c1=O,-5.1,1.9,0.0268,238.1*[fluorescence artefact?],1.1
CCc1nc(SCC(=O)Nc2ccc3c(c2)OCCO3)c2oc3ccccc3c2n1,64.2*[fluorescence artefact?],56.8*[fluorescence artefact?],-0.215,232.6*[fluorescence artefact?],1.1
COc1ccc(Br)cc1S(=O)(=O)n1ccnc1C,11.9,2.7,2.66*,88.0,1
CC1CCN(CCCNC(=O)c2cc3c(=O)n(C)c4ccccc4c3n2C)CC1,3.1,-2.2,2.05,108.6,1.2
CCc1cc2cc(C(=O)Nc3ccc(F)cc3)sc2s1,36.6,49.0,-0.939,308.2*[fluorescence artefact?],1.7
O=C1C(c2ccc(F)cc2)N(Cc2ccc3c(c2)OCO3)C(=O)CN1C1CCCCCC1 (stereo not drawn),5.0,0.8,1.25,71.9,0.9
N=c1c(-c2nc3ccccc3[nH]2)cc(C(=O)c2cccs2)nn1-c1ccccc1,91.8*[fluorescence artefact?],62.5*[fluorescence artefact?],0.235,61.3,1
Nc1ccc(S(=O)(=O)c2ccc(Cl)cc2)cc1,4.0,-2.7,-3.09*,110.3,1.1
CC(=O)c1cccc2c(O)c(C3=Nc4ccccc4C3=O)[nH]c12,-47.0,-23.0,-1.3,145.3,2.3*
Cc1ccc(C(=O)N2CCN(c3ncnc4c3cnn4-c3ccccc3)CC2)cc1,-2.9,-3.8,0.31,117.5,1.3
CCN(CC)S(=O)(=O)c1cccc(-c2nc3n(n2)Cc2ccccc2-3)c1,4.1,11.3,-0.525,160.8,1.1
CCOC(=O)c1c(NC(=O)CSc2nnc(C)s2)sc2c1CCC(CC)C2 (stereo not drawn),-8.4,-4.2,2.22*,93.2,1.1
Cc1ccc(S(=O)(=O)Nc2c(C)n(C)n(-c3ccccc3)c2=O)cc1,-1.3,1.0,-0.672,97.7,1.3
O=C(CC1C(=O)NC2CCCCC2N1C(=O)c1ccc(F)cc1)Nc1ccccc1 (stereo not drawn),-10.9,-12.4,2.9*,100.6,1.3
O=C(CSc1nnc(-c2ccc(S(=O)(=O)N3CCOCC3)cc2)o1)c1ccccc1F,10.8,12.2,-0.593,116.4,1.2
CC(C)NC(=O)c1ccccc1NC(=O)C1CCCO1 (stereo not drawn),-6.3,-24.4,-0.0339,117.9,nt
Cc1cc(C(=O)CSc2nnc(-c3ccc(OC(F)F)cc3)o2)c(C)n1Cc1cccs1,54.5*[fluorescence artefact?],44.3,0.11,149.9,1
O=C(O)c1ccccc1C1=Nc2ccc(O)cc2Oc2cc(O)ccc21,35.3,61.7*[fluorescence artefact?],-0.912,46.5,1
CCCCc1ccc(-c2ccc(Br)cc2O)nc1,-3.6,-4.9,-0.446,98.2,0.6
Cc1cc(-c2cc(N)n(-c3ccccc3)n2)c(C)n1C1CCCC1,-5.3,-2.2,2.06*,94.8,2*
Cc1nn(Cc2ccc(F)cc2)c(C)c1NC(=O)c1cnn2c1NC(c1ccccc1)CC2C(F)(F)F (stereo not drawn),8.3,8.1,0.0923,106.1,1.2
Cc1ccccc1C(=O)N1CCN(c2ncnc3c2cnn3-c2ccccc2)CC1,-8.8,-3.0,-5.34*,112.4,1.3
CCSc1ncnc2c1oc1ccccc12,-2.9,-3.4,1.22,105.7,1.2
CCN1C(=O)/C(=C2/Sc3ccc(OC)cc3N2C)SC1=Nc1cccc(O)c1,65.7*,64.1*,-0.0967,151.9,0.9
O=C(CSc1nnc(-c2cccnc2)o1)c1cc2ccccc2oc1=O,-3.8,3.0,-0.0101,220.7*,1.4
COc1ccccc1-c1nc(-c2ccncc2)no1,7.5,-3.4,0.0146,117.6,1
COc1cc(C2c3c(oc4ccc(Cl)cc4c3=O)C(=O)N2Cc2ccco2)cc(OC)c1OC (stereo not drawn),56.1*,44.2,nt,22.9,1
